# Only some compounds are listed: those with a hit (about 7.5% of all), similar ones and a draw of the others.
# SMN2 splice up: enhancers of SMN2 splice variant expression; AID 1458; HEK293 SMN2-luciferase splicing reporter, luminescence, 30-36 h; Potency, µM (titrated, usually from 46.1 µM), hits mostly activators; 2.8% of 210,000 active; further: nearly all actives have a fitted effect of over 55% in size
#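 HEK293 cells carry an SMN2 […]–luciferase reporter in which exon 7 inclusion puts luciferase in frame. Cells were plated 10-12 h before compound addition, then incubated 30-36 h at 37C. ONE-Glo luminescence was read; sodium butyrate at 4.5 mM final served as control.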
# Rab9 promoter act: activates the Rab9 promoter. 2.8% of 320,000 active. Potency, µM (top dose mostly 9.22 µM), usual class: activators. Huh7 Rab9 promoter-luciferase reporter, luminescence, 24 h; further: nearly all actives have a fitted effect of over 60% in size
#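 Rab9 promoter-driven luciferase in stably transfected Huh7 cells; 1500 cells/well rested 2 h, exposed to compound in DMSO for 24 h at 37 °C, 5% CO2. Luminescence read 10 min after adding luciferase reagent at ambient temperature.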
# NPC1 promoter act: NPC1 promoter activation | 2.4% of 320,000 active | Potency, µM (series often up to 9.22 µM), usual class: activators | AID 485313 | Huh7 NPC1 promoter luciferase reporter, 24 h; further: nearly all actives have a fitted effect of over 60% in size
#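 Luminescence from an NPC1 promoter-driven luciferase reporter in stably transfected Huh7 cells was measured after 24 h compound treatment at 37 °C, followed by 10 min ambient incubation with luciferase detection reagent.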
# ELG1 genotox: inducers of genotoxicity in HEK293T ELG1-luciferase cells; HEK293T ELG1-luciferase reporter, luminescence, 16 h; Potency, µM (titrated, usually from 46 µM), most hits filed as activators; 1.3% of 330,000 active; AID 504466; further: nearly all actives have a fitted effect of over 60% in size
#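 Cells (2,000/well) expressing the ELG1-luciferase fusion are dosed by pin tool and kept 16 hr at 37 °C, 5% CO2. Signal comes from ONE-Glo luciferase reagent after 30 min at room temperature.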
# FLuc counter: firefly luciferase modulation, counter-screen for miR-21 project | purified FLuc, Km substrates, luminescence inhibition | Potency, µM (series often up to 57.5 µM), usual class: inhibitors | 6.9% of 360,000 active | AID 588342; further: nearly all actives have a fitted effect of over 55% in size
# Target sequence (P08659 whole entry, looked up): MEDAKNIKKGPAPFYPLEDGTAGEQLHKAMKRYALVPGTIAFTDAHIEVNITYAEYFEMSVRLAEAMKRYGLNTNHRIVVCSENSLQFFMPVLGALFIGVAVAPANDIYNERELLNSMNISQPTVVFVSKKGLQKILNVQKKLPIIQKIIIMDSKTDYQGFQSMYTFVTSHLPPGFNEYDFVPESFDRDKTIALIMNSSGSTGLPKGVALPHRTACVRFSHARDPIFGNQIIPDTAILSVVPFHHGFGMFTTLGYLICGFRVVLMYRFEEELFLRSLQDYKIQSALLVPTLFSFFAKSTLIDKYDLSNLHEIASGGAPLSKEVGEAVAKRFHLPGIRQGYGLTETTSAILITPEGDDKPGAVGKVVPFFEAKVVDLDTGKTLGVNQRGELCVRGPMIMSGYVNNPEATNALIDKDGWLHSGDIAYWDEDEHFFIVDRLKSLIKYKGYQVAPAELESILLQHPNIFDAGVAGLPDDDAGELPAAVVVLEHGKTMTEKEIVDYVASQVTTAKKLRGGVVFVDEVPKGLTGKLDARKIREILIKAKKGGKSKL
#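 Purified P. pyralis luciferase, 10 nM final, with Km-level 10 uM D-luciferin and 10 uM ATP in 50 mM Tris acetate pH 7.5, 10 mM Mg acetate, 0.01% Tween-20, 0.05% BSA; 6-point qHTS titration about 60 µM downward; luminescence read.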
# A number is an active result; . = inactive; ? = inconclusive; / = not tested or not shown; [ ] = another dose, or the depositor's remark. The call rests on the fitted dose curve; in most records, active means well fitted curve in the direction sought with a large enough effect; inconclusive means small, poorly fitted or top-dose-only effect, or another doubt; inactive means no such curve, though single readings can be large; an effect the other way counts as inactive or inconclusive.
SMILES,SMN2 splice up,Rab9 promoter act,NPC1 promoter act,ELG1 genotox,FLuc counter
CC(=O)NCc1nc2cccnc2n1Cc1ccccc1,/,/,/,/,.
O=c1cc(-c2ccc3c(c2)OCCO3)oc2ccc(Cl)cc12,2.51µM,0.447µM,0.631µM,2.91µM,0.379µM
COc1ccc(NC(=O)CN2C(=O)CC(c3ccc(C)c(C)c3)=Nc3ccccc32)cc1OC,/,/,/,/,13µM
O=C(Nc1ccc(Cl)cc1)c1cc(-c2cccs2)on1,/,.,.,?,?
COC(=O)c1ccccc1S(=O)(=O)N1CCC(NC(=O)C(Cc2cccc(OC)c2OC)NC(C)=O)CC1 (stereo not drawn),/,.,.,.,.
O=C(Nc1ccc(Cl)cc1)c1ccc(OCC2CCCO2)cc1 (stereo not drawn),.,?,?,?,5.4µM
Cc1nnc(CN(C)C(=O)c2cc(COc3ccc(C)c(C)c3)on2)o1,/,.,.,.,?
COc1ccc(/C(C)=N/NC(=O)c2cc(C)[nH]n2)c(OC)c1,/,.,.,.,.
COc1ccc(-c2csc(Nc3ccc(S(N)(=O)=O)cc3)n2)cc1OC,/,.,.,.,.
COc1ccc(C(=O)Nc2ccc(N3CCCC3)cc2)cc1,.,?,.,?,7.6µM
O=C(/C=C/c1ccccc1)Nc1ccc(CN2CCOCC2)cc1,.,?,.,.,12µM
Cc1ccc(/C=C/C(=O)Nc2ccc(S(=O)(=O)Nc3onc(C)c3C)cc2)cc1,/,.,.,.,15.1µM
O=C(/C(C=Nc1ccc(Br)cc1)=C(/O)c1ccco1)C(F)(F)F,14µM,3.2µM,?,?,6µM
O=C1OCCC1Sc1nnc(-c2ccc(O)cc2)o1 (stereo not drawn),.,.,.,.,?
O=C(Nc1ccc2c(c1)ncn2-c1ccccc1)c1ccco1,13µM,?,?,?,8.5µM
O=C(Nc1ccc(NC(=O)c2cccs2)cc1)c1ccc2c(c1)OCCO2,/,.,.,?,.
O=C(CCC1CCCC1)Nc1cc(Cl)ccc1N1CCOCC1,/,.,.,.,.
COc1ccc(C(=O)Nc2ccc(Cl)c(Cl)c2)c(OC)n1,3.2µM,?,.,?,0.95µM
COc1ccc(OC)c(NC(=O)c2cc(-c3ccc(Cl)s3)nc3ccccc23)c1,.,/,/,/,.
CCN1C(=O)S/C(=C/c2cn(C)c3ccccc23)C1=O,.,.,.,.,12µM
COc1ccc(NC(=O)/C(C#N)=C/c2ccc(OCc3cc(=O)n4nc(C)sc4n3)cc2)cc1,.,/,/,/,.
O=C(/C=C/c1cccc([N+](=O)[O-])c1)N(c1ccccn1)c1ccccn1,/,.,.,.,.
O=C(Nc1ccccc1C(=O)O)c1cccc(NC(=O)c2ccco2)c1,/,.,.,.,15.1µM
Cc1ccc(OCc2cc(C(=O)N(C)CCc3ccccn3)no2)cc1C,/,3.5µM,?,.[9.26 µM],13µM
COc1cccc(C(=O)COc2ccc(NC(=O)c3ccccc3)cc2)c1,/,.,.,.,3.4µM
SMILES,SMN2 splice up,Rab9 promoter act,NPC1 promoter act,ELG1 genotox,FLuc counter
CCOc1ccc(CCNC(=O)CCc2cn(Cc3ccc(F)cc3)c3ccccc23)cc1,/,/,/,/,.
Cc1ccc(CC(=O)Nc2cccc(C)n2)cc1,13µM,?,?,21µM,?
O=C(Nc1nnc(-c2ccccc2)o1)c1cccc(N2C(=O)CCC2=O)c1,.,.,.,.,?
Cc1ccccc1C(=O)Nc1ccc(Cl)cn1,.,3.5µM,2.5µM,10µM,17µM
CC1C(=O)C(C)C(c2cc(Cl)ccc2O)NC1c1cc(Cl)ccc1O (stereo not drawn),/,.,.,.,.
O=C(CCC(=O)N1CCN(c2cccc(Cl)c2)CC1)c1cccs1,/,.,.,.,.
O=C(COC(=O)CNC(=O)c1cccc([N+](=O)[O-])c1)NCc1ccco1,.,.,.,.,.
CC1(c2cccs2)CC(c2cccs2)=C(C#N)C(=O)N1 (stereo not drawn),.,.,.,.,.
COc1cc(/C=C2\SC(=S)N(CC(=O)O)C2=O)ccc1OC(=O)c1ccco1,/,.,?,.,7.6µM
Cc1ccc(N=C2NC(=O)/C(=C/c3cccn3C)S2)cc1,/,?,?,23.1µM,3.38µM
Cc1ccc(C(=O)Nc2cccc(NC(=O)c3ccc(C)c([N+](=O)[O-])c3)n2)cc1[N+](=O)[O-],/,.,.,.,.
CN(C)c1cc[n+](CC(=O)Nc2ccc(Oc3ccccc3)cc2)cc1,.,.,.,.,.
Cc1ccc(C(=O)Nc2ccc(CN3CCS(=O)(=O)CC3)cc2)cc1C,/,?,?,.,19µM
CN(C)C(=O)c1cn(-c2ccccc2)nc1-c1cc2ccccc2oc1=O,.,.,.,.,.
CC(C)c1ccc(NC(=O)c2ccccc2NC(=O)C2CC=CCC2C(=O)O)cc1 (stereo not drawn),/,.,.,?,27µM
COCCOC(=O)c1c(C)oc2ccc(OC(=O)c3ccco3)cc12,.,.,.,.,23.9µM
CCOC(=O)C1CCN(S(=O)(=O)c2ccc(OC)c(Cl)c2)CC1,.,.,.,.,.
Cc1ccc2oc(=O)c3cnn(CC(=O)Nc4cc(-c5cccc(F)c5)no4)c3c2c1,.,.,.,.,.
CCCC/C(O)=C1\C(=O)CCCC1=NCCc1c(C)[nH]c2ccccc12,/,.,.,.,.
CCOC(=O)C1CCCN(c2nc3ccccc3nc2C(C#N)C(=O)OCC)C1 (stereo not drawn),.,.,.,.,.
O=C(c1nn(-c2ccccc2)c(=O)c2ccccc12)N1CCN(c2ccccn2)CC1,.,.,.,.,.
CC(C)Sc1nc2ccc(Br)cc2[nH]1,/,?,.,?,16.9µM
CCOC(=O)c1ccc(NC(=O)CCc2nc3cccnc3n2Cc2cccs2)cc1,.,/,/,/,.
NNc1nc(-c2ccccc2Cl)nc2sc3c(c12)CCCC3,/,?,?,?,0.95µM
O=C(Nc1ccncc1)Nc1ccc(Cl)cc1,/,.,.,.,21.3µM
SMILES,SMN2 splice up,Rab9 promoter act,NPC1 promoter act,ELG1 genotox,FLuc counter
COC(=O)Nc1ccc2c(c1)ncn2C1CCCCC1,.,.,.,.,17µM
CS(=O)(=O)Nc1cccc(C2=NN(C(=O)c3ccco3)C(c3ccco3)C2)c1 (stereo not drawn),/,.,.,.,17µM
NC(=O)CCn1c2ccccc2c2ccccc21,.,.,.,.,.
O=C1CCCN1CCCNc1ncnc2c1cnn2-c1ccc(Cl)cc1,.,?,?,18µM,17µM
C(=N\Nc1nc2ccccc2[nH]1)/c1ccccc1,13µM,?,?,?,11µM
Cc1ccc[n+](CC(=O)Nc2c(Cl)cc(Cl)cc2Cl)c1,/,.,.,.,19µM
COc1ccc(NC(=O)/C(C#N)=C\c2ccc(-c3cc(C(=O)O)ccc3C)o2)cc1,/,.,.,.,19µM
Cc1ccc(-c2nc3c4cnn(-c5cc(Cl)ccc5Cl)c4ncn3n2)cc1,.,/,/,/,.
Cc1ccc(C)n1-c1nnc(N2CCCC(C(=O)NCc3ccc(F)cc3)C2)s1 (stereo not drawn),.,/,/,/,.
CCC(=O)Nc1cc(C)c(O)c(-c2nc3ncccc3o2)c1,/,/,/,/,.
Cc1cc(C(=O)CSc2nnc(-c3cccnc3)n2-c2ccccc2)c(C)n1CC1CCCO1 (stereo not drawn),.,?,.,.,19µM
CCCOc1ccc(-c2nnn(CC(=O)N3CCCC(C)C3)n2)cc1 (stereo not drawn),/,.,.,.,15µM
COc1cc2ccccc2cc1C(=O)Nc1ccc(C)cn1,/,?,?,2.91µM,3.01µM
Cc1cc(CN(C)C(=O)c2ccc3nc(Cc4ccccc4F)oc3c2)on1,/,3.2µM,2.8µM,.,?
COc1cccc2[nH]c(C(=O)NCc3ccccc3)cc12,/,.,.,.,.
COc1ccccc1/C=N/Nc1cc(C)nc(N2CCOCC2)n1,/,.,.,.,13.5µM
Cc1[nH]c(-c2ccc3c(c2)OCO3)nc1C(=O)O,.,.,.,.,?
CC(=O)Nc1ccc(S(=O)(=O)c2cc(O)ccc2O)cc1,/,.,.,.,.
